According to ChEMBL document CHEMBL1961873, “Compounds: GSK PKIS; Assays: Nanosyn kinase panel” (2012):

What was measured:
[1] = target: T1, 3-phosphoinositide-dependent protein kinase 1 (Homo sapiens) (UniProt O15530); conditions: at 0.1 µM;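 note: values are mean inhibition of PDK1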
T1 sequence (whole entry): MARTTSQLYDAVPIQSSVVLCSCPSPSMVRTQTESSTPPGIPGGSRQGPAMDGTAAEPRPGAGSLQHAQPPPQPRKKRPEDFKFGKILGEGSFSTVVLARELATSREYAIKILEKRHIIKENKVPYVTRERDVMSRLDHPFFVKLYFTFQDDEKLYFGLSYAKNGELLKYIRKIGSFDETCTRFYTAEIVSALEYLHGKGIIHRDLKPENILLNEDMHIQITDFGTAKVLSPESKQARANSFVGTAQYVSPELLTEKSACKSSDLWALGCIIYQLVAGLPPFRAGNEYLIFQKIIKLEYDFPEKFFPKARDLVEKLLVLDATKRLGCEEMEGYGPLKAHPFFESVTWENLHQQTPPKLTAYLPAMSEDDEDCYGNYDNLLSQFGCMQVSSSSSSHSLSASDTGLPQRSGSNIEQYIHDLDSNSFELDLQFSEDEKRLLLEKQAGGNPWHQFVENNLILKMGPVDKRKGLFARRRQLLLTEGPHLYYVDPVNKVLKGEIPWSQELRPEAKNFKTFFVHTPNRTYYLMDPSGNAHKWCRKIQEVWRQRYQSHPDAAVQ

[2] = target: cAMP-dependent protein kinase catalytic subunit alpha (Homo sapiens) (UniProt P17612); conditions: at 0.1 µM
[3] = target: cAMP-dependent protein kinase catalytic subunit alpha (Homo sapiens) (UniProt P17612); conditions: at 1 µM
[4] = target: Protein kinase C alpha type (Homo sapiens) (UniProt P17252); conditions: at 0.1 µM
[5] = target: Protein kinase C alpha type (Homo sapiens) (UniProt P17252); conditions: at 1 µM
[6] = target: Protein kinase C beta type (Homo sapiens) (UniProt P05771); conditions: at 0.1 µM
Protein kinase C beta type (Homo sapiens), sequence (P05771 2-671 limits assumed): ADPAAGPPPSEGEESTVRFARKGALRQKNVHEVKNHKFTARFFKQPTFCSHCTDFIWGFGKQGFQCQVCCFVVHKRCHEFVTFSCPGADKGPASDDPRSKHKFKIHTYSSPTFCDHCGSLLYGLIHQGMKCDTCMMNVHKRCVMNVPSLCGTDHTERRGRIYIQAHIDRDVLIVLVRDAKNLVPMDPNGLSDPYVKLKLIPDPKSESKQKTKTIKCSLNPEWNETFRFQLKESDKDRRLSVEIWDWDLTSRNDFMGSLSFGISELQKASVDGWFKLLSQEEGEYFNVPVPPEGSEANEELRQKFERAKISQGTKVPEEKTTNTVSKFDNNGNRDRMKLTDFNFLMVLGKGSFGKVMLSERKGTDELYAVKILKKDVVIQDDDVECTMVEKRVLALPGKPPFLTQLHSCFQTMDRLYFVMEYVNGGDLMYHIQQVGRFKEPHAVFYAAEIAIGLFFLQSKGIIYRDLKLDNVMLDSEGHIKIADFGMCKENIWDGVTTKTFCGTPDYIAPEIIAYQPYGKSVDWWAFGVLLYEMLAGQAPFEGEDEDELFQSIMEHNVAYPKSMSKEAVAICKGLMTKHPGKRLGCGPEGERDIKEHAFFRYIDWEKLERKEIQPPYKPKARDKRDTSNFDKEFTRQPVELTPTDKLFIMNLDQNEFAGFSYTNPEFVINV

[7] = target: Protein kinase C beta type (Homo sapiens) (UniProt P05771); conditions: at 1 µM
[8] = target: Protein kinase C eta type (Homo sapiens) (UniProt P24723); conditions: at 0.1 µM
Protein kinase C eta type (Homo sapiens), sequence (P24723 whole entry): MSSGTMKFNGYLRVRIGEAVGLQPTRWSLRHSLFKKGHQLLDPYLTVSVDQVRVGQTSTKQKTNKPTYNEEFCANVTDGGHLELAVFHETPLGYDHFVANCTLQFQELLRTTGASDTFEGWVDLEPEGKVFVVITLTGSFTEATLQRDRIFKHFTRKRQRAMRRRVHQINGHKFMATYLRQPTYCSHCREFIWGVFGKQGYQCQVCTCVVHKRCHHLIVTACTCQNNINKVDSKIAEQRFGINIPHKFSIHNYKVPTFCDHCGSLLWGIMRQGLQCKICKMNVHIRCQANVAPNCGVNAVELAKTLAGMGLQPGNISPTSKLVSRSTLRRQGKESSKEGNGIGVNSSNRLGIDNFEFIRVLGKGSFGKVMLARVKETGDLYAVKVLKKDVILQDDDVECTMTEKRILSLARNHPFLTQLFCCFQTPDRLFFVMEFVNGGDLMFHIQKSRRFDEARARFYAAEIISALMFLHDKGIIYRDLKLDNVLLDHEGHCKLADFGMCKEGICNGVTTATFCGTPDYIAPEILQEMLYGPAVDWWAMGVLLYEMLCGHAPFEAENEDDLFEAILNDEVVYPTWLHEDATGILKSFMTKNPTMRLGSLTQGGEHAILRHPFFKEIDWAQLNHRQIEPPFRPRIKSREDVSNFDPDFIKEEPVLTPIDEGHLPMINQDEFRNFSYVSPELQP

[9] = target: Protein kinase C eta type (Homo sapiens) (UniProt P24723); conditions: at 1 µM
[10] = target: Protein kinase C gamma type (Homo sapiens) (UniProt P05129); conditions: at 0.1 µM;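 note: values are mean percent inhibition of PKC gamma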

Row | SMILES | inhibition [1] | inhibition [2] | inhibition [3] | inhibition [4] | inhibition [5] | inhibition [6] | inhibition [7] | inhibition [8] | inhibition [9] | inhibition [10]
1 | COc1cccc(/C=N/Nc2ncnc3c2cnn3-c2cccc(OC)c2)c1 | 1.13% | 1.27% | 1.21% | 0.12% | 0.85% | -0.96% | 0.85% | 5.46% | 4.14% | 3.43%
2 | CCc1cccc(CC)c1/C=C/c1cncc(C(=O)NC)c1 | 0.34% | 1.89% | 1.06% | 1.01% | 3.13% | 0.31% | 0.32% | 1.99% | -0.26% | 1.06%
3 | NS(=O)(=O)c1ccc(N/N=C2\C(=O)Nc3ccc(-c4cnco4)cc32)cc1 | 2.95% | -3.28% | -2.27% | -4.06% | -1.84% | 1.26% | 0.36% | 3.38% | 1.24% | -1.13%
4 | O=C(Nc1ccc(Oc2ccc3[nH]c(NC(=O)c4ccccc4)nc3c2)cc1)Nc1cc(C(F)(F)F)ccc1F | 1.16% | 1.01% | 1.45% | 0.3% | 1.8% | 0.29% | 3.18% | 1.1% | 4.58% | 3.6%
5 | C[C@@H](Oc1cc(-n2cnc3ccc(OCC4CCN(C)CC4)cc32)sc1C(N)=O)c1ccccc1Cl | 2.77% | 3.4% | -1.07% | 1.11% | 5.2% | 1.4% | 3.67% | 5.52% | 5.34% | 3.17%
6 | C[C@@H](Oc1cc(-n2cnc3ccc(OC4CCN(C)CC4)cc32)sc1C(N)=O)c1ccccc1Cl | 0.63% | -1.89% | -4.19% | -3.4% | 0.64% | 0.95% | 3.55% | 2.46% | 4.62% | 0.71%
7 | NC(=O)Cc1ccccc1Oc1nccc(-c2c(-c3ccc(F)cc3)ncn2C2CCNCC2)n1 | 1.03% | 1.37% | 0.93% | 0.35% | 1.51% | -0.44% | 3.18% | 3.28% | 0.22% | 4.12%
8 | C#Cc1cccc(Nc2ncnc3ccc(OCCCCNCCS(C)(=O)=O)cc23)c1 | 1.83% | -0.23% | -0.04% | -2.51% | 0.29% | 1.6% | 4.77% | 0.97% | 4.94% | 3.27%
9 | CN(C)CCCNc1nccc(-c2c(-c3ccc(F)cc3)nn3cc(C(F)(F)F)ccc23)n1 | 2.53% | -2.76% | -2.98% | -2.9% | -2.14% | 2.22% | 0.97% | 6.55% | 0.14% | 1.19%
10 | COc1ccc(-c2ccc3c(NC(=O)C4CC4)n[nH]c3n2)cc1 | -1.04% | 1.31% | 1.22% | -0.95% | -0.98% | -0.58% | 1.54% | 1.15% | 1.68% | 0.57%
11 | CCc1ccc(Oc2nccc(-c3c(-c4ccc(F)cc4)ncn3C3CCNCC3)n2)cc1 | 1.58% | 25.9% | 75% | 0.98% | 7.86% | 3.94% | 14.9% | 7.26% | 5.32% | -0.16%
12 | NS(=O)(=O)c1ccc(Nc2cc(-c3ccc(O)c(F)c3)n[nH]2)cc1 | -2.08% | -2.2% | -0.83% | -0.97% | 0.4% | -0.01% | 0.79% | -3.29% | -5.2% | -3.75%
13 | O=C1Nc2ccc(I)cc2C1=Cc1cc(Br)c(O)c(Br)c1 | 1.34% | 2.28% | 2.5% | 0.27% | 0.59% | 0.25% | 1.41% | 5.57% | 2.17% | 2.32%
14 | c1ccc(-c2n[nH]cc2-c2ccnc(-c3ccc(OCCN4CCOCC4)cc3)c2)nc1 | 1.56% | 7.85% | 3.77% | 2.22% | 1.97% | 5.36% | 3.85% | -2.82% | -2.18% | 3.17%
15 | O=C1Nc2ccccc2/C1=C/Nc1ccc(-n2cncn2)cc1 | 2.38% | 1.48% | 4.31% | 0.43% | 1.82% | 0.83% | 2.25% | 8.55% | 5.57% | 0.54%
16 | CN(C)CCOc1ccc(-c2cc(-c3ccc4c(c3)CCC4=NO)c(-c3ccncc3)o2)cc1 | 0.51% | 2.75% | 21% | -0.04% | 1.32% | -1.02% | 4.4% | 0.38% | -1.11% | 0.61%
17 | O=C(Nc1n[nH]c2nc(-c3ccc(O)cc3)c(Br)cc12)C1CC1 | 5.57% | 2.91% | 5.49% | 5.38% | 36.9% | 6.11% | 36.5% | 6.81% | 12.9% | 12.7%

Row | SMILES | inhibition [1] | inhibition [2] | inhibition [3] | inhibition [4] | inhibition [5] | inhibition [6] | inhibition [7] | inhibition [8] | inhibition [9] | inhibition [10]
18 | COc1cc(Nc2ncc3c(C)nc(-c4cccc(C(F)(F)F)c4)n3n2)cc(OC)c1OC | 3.64% | 2.66% | 2.72% | -0.1% | 1.99% | 0.93% | 5.54% | 6.38% | 3.64% | 2.47%
19 | Cc1ccc(NC(=O)c2ccoc2)cc1-c1ccc(C(=O)NCC2CC2)cc1 | 0.18% | 2.1% | 2.23% | -0.03% | 0.82% | 1.84% | 1.76% | 4.75% | 3.88% | -1.55%
20 | NS(=O)(=O)c1ccc(N/N=C2\C(=O)Nc3ccc(C(=O)NCCCn4ccnc4)cc32)cc1 | 3.57% | 2.3% | 2.8% | 0.48% | 3.66% | 0.75% | 3.15% | 3.58% | 4.66% | 3.24%
21 | CCC(=O)Nc1ccc(C)c(-c2ccc(C(=O)NCC3CC3)cc2)c1 | 2.1% | 2.1% | 1.49% | -0.25% | 0.8% | 0.07% | -0.89% | 5.65% | 3.46% | 0.1%
22 | N#Cc1ccc(Oc2nccc(-c3c(-c4ccc(F)cc4)ncn3C3CCNCC3)n2)cc1 | 8.47% | 2.63% | 5.75% | 0.69% | 2.61% | 1.45% | 2.93% | 6.05% | 5.43% | 1.87%
23 | NC(=O)c1cc(-c2ccncc2)cc(-c2ccccc2)c1N | 2.16% | 2.43% | 6.13% | 1.21% | 4.38% | 1.43% | 1.87% | 5.05% | 7.89% | -0.73%
24 | COc1cc2ncn(-c3cc(OCCc4ccccc4)c(C(N)=O)s3)c2cc1OC | 1.29% | 1.37% | -1.08% | 0.95% | 1.14% | 0.05% | -0.8% | -1.3% | 0.58% | 1.89%
25 | Cc1ccc(C(=O)NC2CCC2)cc1-c1ccc(C(=O)NCC2CC2)cc1 | 1.97% | 1.15% | 1.14% | 0.19% | -0.23% | 0.31% | 1.48% | 7.1% | 2.68% | 0.43%
26 | FC(F)(F)c1cccc(Nc2nccc(-c3cnn4nc(-c5ccccc5)ccc34)n2)c1 | -0.51% | 1.63% | 0.52% | -0.27% | 0.87% | -0.86% | 2.15% | 2.08% | 3.01% | 2.43%
27 | CS(=O)(=O)CCNCc1cc(-c2cc3c(Nc4ccc(OCc5cccc(F)c5)c(Cl)c4)ncnc3s2)cs1 | 2.06% | 1.96% | 1.98% | 0.73% | 1.44% | 0.43% | 1.19% | 5.83% | 7.05% | 2.95%
28 | O=C1NC(=O)C(c2cccc(Cl)c2)=C1Nc1ccc(Cl)c(C(=O)O)c1 | 1.28% | 2.1% | 1.05% | 0.36% | 0.21% | 0.61% | 1.11% | 3.84% | 8.96% | 4.02%
29 | Fc1ccc(-c2ncn(C3CCNCC3)c2-c2ccnc(Oc3ccc(Oc4ccccc4)cc3)n2)cc1 | 0.03% | 4.74% | 24.9% | 1.36% | 4.49% | 1.48% | 11.2% | 1.53% | 5.81% | 2.37%
30 | CN1CCN(CCCNc2nc3ccc(Oc4ccc(NC(=O)Nc5cc(C(F)(F)F)ccc5F)cc4)cc3[nH]2)CC1 | 2.91% | -1.46% | -0.98% | -2.39% | -1.52% | 2.13% | 1.42% | 1.27% | 1.68% | 1.25%
31 | CCN(CC)Cc1ccc(Nc2nccc(-c3cnn4ncccc34)n2)cc1 | 0.96% | -0.94% | 4.26% | 0.47% | 17.8% | 0.22% | -5.55% | 5.27% | 7.25% | 0.4%
32 | O=C(Nc1n[nH]c2nc(-c3ccco3)ccc12)C1CC1 | 2.58% | 1.78% | 4.07% | -0.2% | 0.41% | -0.22% | -1.09% | -0.3% | 1.42% | -0.6%
33 | CCS(=O)(=O)c1ccc(OC)c(Nc2ncc(-c3cccc(-c4ccccc4F)c3)o2)c1 | 9.34% | 0.57% | 1.3% | 1.13% | 1.66% | 0.49% | 0.3% | -1.89% | -1.48% | 0.64%
34 | O=C(Nc1n[nH]c2cc(-c3cc(F)ccc3F)ccc12)C1CC1 | 2.95% | 2.32% | 0.93% | 0.67% | 1.99% | 0.43% | 2.04% | 2.87% | 3.93% | 2.77%
